Measured values published in PubChem BioAssay.
Where “and” joins values, the source holds several entries; their conditions need not be identical. Equal values may be shown once. Results filed as inconclusive are left out. Calls of active or inactive are those of the source. Unless noted, the limit is not given here; nearly all actives have AC50 up to about 26 µM.

Legend:
[1] = tested on: Aerobactin synthetase IucA (Klebsiella pneumoniae); experiment: inhibition of K. pneumoniae IucA enzyme – biochemical, Tocris library, absorbance (AID 1345561; call rule not given here;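 also: 100% = enzyme without compound and 0% = no enzyme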); settings: purified IucA enzyme assay, absorbance (OD) read-out; stronger effect = lower value;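 tested at 8 µM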
[2] = viability loss in pontine glioma line – cell-based, SU-DIPG-XVII, MIPE5.0, CellTiter-Glo, qHTS, dose response (AID 1347060); settings: CellTiter-Glo ATP luminescence;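 as to AC50: cells exposed to compound for 48 hours before viability readout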
[3] = viability loss in pontine glioma line – cell-based, SU-DIPG-XIII, MIPE4.0, CellTiter-Glo, qHTS, dose response (AID 1347061; cut-off not given, nearly all actives have AC50 up to about 37 µM;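 also: cells exposed to compound for 48 hours before readout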); settings: CellTiter-Glo ATP luminescence
[4] = viability loss in pontine glioma line – cell-based, JHH-DIPG-1, MIPE4.0, CellTiter-Glo, qHTS, dose response (AID 1347062; cut-off not given, nearly all actives have AC50 up to about 27 µM;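 as to AC50: cells exposed to compound for two days before readout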); settings: JHH-DIPG-1 viability, CellTiter-Glo ATP luminescence
[5] = viability loss in pontine glioma line – cell-based, SU-DIPG-IV, MIPE4.0, CellTiter-Glo, qHTS, dose response (AID 1347063; cut-off not given, nearly all actives have AC50 up to about 30 µM;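 also: compound exposure lasted 48 hours before the viability readout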); settings: CellTiter-Glo ATP luminescence
[6] = viability loss in pontine glioma line – cell-based, SU-DIPG-XIII, MIPE5.0, CellTiter-Glo, qHTS, dose response (AID 1347064; cut-off not given, nearly all actives have AC50 up to about 23 µM;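 as to AC50: cells exposed to compound for 48 hours before the viability read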); settings: CellTiter-Glo ATP luminescence
[7] = growth inhibition of DIPG cells – cell-based, MIPE4.0 library, CellTiter-Glo luminescence, qHTS (AID 1347066; cut-off not given, nearly all actives have AC50 up to about 30 µM;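 also: cells exposed to compound for 48 hours before readout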); settings: SU-DIPG-VI viability, CellTiter-Glo ATP luminescence
[8] = JHH-DIPG-1 glioma cell viability, MIPE5.0 library, CellTiter-Glo luminescence, qHTS (AID 1347067); settings: JHH-DIPG-1 glioma viability, CellTiter-Glo ATP luminescence;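 also: cells exposed to compound for 48 hours before readout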
[9] = growth inhibition of DIPG cells – cell-based, MIPE5.0 library, qHTS (AID 1347068; cut-off not given, nearly all actives have IC50 up to about 30 µM;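 as to IC50: cells exposed to compound for 48 hours before viability readout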); settings: SU-DIPG-XXV viability
[10] = viability loss with induced miR-34 in A549 – imaging, A549 dox-inducible miR-34, nuclei and caspase counts, primary screen (AID 1347080;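 active = compounds whose cell count with miR-34 switched on is under 0.7 times the count with it off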); settings: A549 miR-34 inducible, Hoechst nuclei count, 48 h
[11] = galactose survival enhancers in mitochondrial complex I cybrids – cell-based, galactose medium, ATP luminescence, primary screen (AID 1645843;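 active = z-score of at least 1.8 in each of two replicates, scored against plate mean and spread of sample wells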;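 also: positive z means more ATP and so rescue of galactose-driven cybrid death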); settings: complex I mutant cybrid cells, 72 h, stronger effect = higher value
[12] = compounds altering HSF1 focus formation in cells – imaging, Selleck Cancer Library (AID 1347162; in the data active = plate-normalised HSF1 focus index below about 0.46); settings: human cells, HSF1 nuclear foci imaging, at 10 µM; SSMD: measured here: HSF1 foci SSMD mean; cell count: measured here: cell number; plate-normalised HSF1 focus index: stronger effect = lower value
[13] = MELAS cybrid and Rieske KO viability enhancers – cell-based, MELAS cybrids, Rieske KO mouse fibroblasts, CellTiter-Glo, primary screen (AID 1508586;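 active = mean z-score across replicates of 1.96 or higher in either the MELAS or the Rieske mutant cell line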;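 also: z relative to plate mean and SD of compound and empty wells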); settings: low glucose
[14] = viability loss in pontine glioma line – cell-based, SU-DIPG-XXV, MIPE5.0, CellTiter-Glo, qHTS, dose response (AID 1347065); settings: CellTiter-Glo ATP luminescence;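 also: cells exposed to compound for 48 hours before ATP readout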
[15] = P. berghei load reduction in hepatocytes – cell-based, HepG2, luciferase luminescence, HepG2 viability, primary screen (AID 624349; in the data active = parasite load remaining mostly below about 12%, no sharp cut-off; inactive = mostly above about 10%;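 also: 100% = mean of DMSO negative control wells on the same plate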); settings: P. berghei liver stage in HepG2, luciferase luminescence, concentration not given here; parasite load remaining: stronger effect = lower value; viability: measured here: HepG2 viability without parasites
[16] = drug combination growth inhibition, ovarian cancer – cell-based, oncology-focused library, rucaparib conditional, profiling panel (AID 1508598;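 active = normalized viability below 100% at a tested concentration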); settings: patient-derived ovarian cancer cells, CellTiter-Glo viability, 144 h, stronger effect = lower value
[17] = stronger effect = lower value, cell number ratio, induced over uninduced
[18] = measured here: relative caspase fold change +Dox/-Dox
[19] = measured here: total cells with miR-34 induction, stronger effect = lower value
[20] = measured here: total cells without miR-34 induction
[21] = MELAS cybrid survival, CellTiter-Glo 48 h, stronger effect = higher value
[22] = Rieske KO mouse fibroblast survival, CellTiter-Glo 72 h

O=C(O)C1CCCN(CCC=C(c2ccccc2)c2ccccc2)C1 (stereo not given)
remaining activity [1]: 104% (inactive)
outcome [2]: inactive
outcome [3]: inactive
outcome [4]: inactive
outcome [5]: inactive
outcome [6]: inactive
outcome [7]: inactive
outcome [8]: inactive
outcome [9]: inactive
fold change [10, 17]: 0.98 (inactive) and 0.952 (inactive)
fold change [10, 18]: 1.12 and 1.07
cell count [10, 19]: 9290 and 8980
cell count [10, 20]: 9480 and 9430
z-score [11]: 0.12 (inactive) and 0.13 (inactive)

Cc1[nH]c(/C=C2\C(=O)Nc3ccccc32)c(C)c1CCC(=O)O
remaining activity [1]: 95.9% (inactive)
AC50 [2]: 16.6 µM (active)
AC50 [4]: 16.6 µM (active)
fold change [10, 17]: 0.887 (inactive)
fold change [10, 18]: 1.48
cell count [10, 19]: 5970
cell count [10, 20]: 6730
z-score [11]: 0.51 (inactive)

CCN(CC)CCCC(C)Nc1nc(C)cc(Nc2ccc3nc(C)cc(N)c3c2)n1 (stereo not given)
remaining activity [1]: 104% (inactive)
outcome [2]: inactive
outcome [3]: inactive
outcome [5]: inactive
outcome [6]: inactive
outcome [7]: inactive
outcome [8]: inactive
outcome [9]: inactive
fold change [10, 17]: 0.97 (inactive) and 0.925 (inactive)
fold change [10, 18]: 0.421 and 1.06
cell count [10, 19]: 7920 and 8660
cell count [10, 20]: 8160 and 9370
SSMD [12]: 3.48
cell count [12]: 7010
plate-normalised HSF1 focus index [12]: 1.21 (inactive)
z-score [13, 21]: -0.488 (inactive)
z-score [13, 22]: -2.27
z-score [11]: 2.71 (active)

CCOc1ccc(Nc2nc(-c3c(C)nc4ccccn34)cs2)cc1
remaining activity [1]: 103% (inactive)
AC50 [2]: 0.0661 µM (active)
AC50 [4]: 16.6 µM (active)
AC50 [6]: 0.059 µM (active)
AC50 [14]: 0.0372 µM (active)
outcome [7]: inactive
AC50 [8]: 0.0525 µM (active)
IC50 [9]: 0.372 µM (active)
fold change [10, 17]: 1.03 (inactive)
fold change [10, 18]: 1.27
cell count [10, 19]: 2200
cell count [10, 20]: 2140
SSMD [12]: 4.16
cell count [12]: 6300
plate-normalised HSF1 focus index [12]: 1.25 (inactive)
z-score [11]: -0.68 (inactive)

COc1nccc(-c2c(-c3ccc(F)cc3)ncn2C2CCC(O)CC2)n1 (stereo not given)
parasite load remaining [15]: 41% (inactive)
viability [15]: 82.3%
remaining activity [1]: 92.5% (inactive)
outcome [2]: inactive
outcome [3]: inactive
outcome [4]: inactive
outcome [5]: inactive
outcome [7]: inactive
outcome [8]: inactive
outcome [9]: inactive
fold change [10, 17]: 0.979 (inactive)
fold change [10, 18]: 0.79
cell count [10, 19]: 6910
cell count [10, 20]: 7050
z-score [11]: 0.59 (inactive)

COc1cccc(-c2cc(=O)c3ccccc3o2)c1N
parasite load remaining [15]: 29.3% (inactive)
viability [15]: 68.4%
remaining activity [1]: 102% (inactive)
outcome [2]: inactive
outcome [3]: inactive
outcome [4]: inactive
outcome [6]: inactive
outcome [14]: inactive
outcome [9]: inactive
z-score [13, 21]: -0.498 (inactive)
z-score [13, 22]: 1.33
z-score [11]: -0.045 (inactive) and 0.145 (inactive)

O=Nc1c(-c2c(O)[nH]c3cc(Br)ccc23)[nH]c2ccccc12
parasite load remaining [15]: 17.4% (inactive)
viability [15]: 92.7%
remaining activity [1]: 107% (inactive)
AC50 [2]: 8.33 µM (active)
outcome [3]: inactive
AC50 [4]: 20.9 µM (active)
AC50 [5]: 3.32 µM (active)
AC50 [6]: 14.8 µM (active)
AC50 [14]: 7.42 µM (active)
AC50 [7]: 20.9 µM (active)
AC50 [8]: 14.8 µM (active)
IC50 [9]: 10.5 µM (active)
z-score [13, 21]: -0.015 (inactive)
z-score [13, 22]: 1.62
z-score [11]: -1.29 (inactive) and -0.705 (inactive)

COc1ccc([C@@H]2CNC(=O)C2)cc1OC1CCCC1
remaining activity [1]: 102% (inactive)
outcome [2]: inactive
outcome [4]: inactive
outcome [6]: inactive
outcome [8]: inactive
outcome [9]: inactive
fold change [10, 17]: 0.954 (inactive)
fold change [10, 18]: 0.878
cell count [10, 19]: 8940
cell count [10, 20]: 9370
z-score [11]: -0.11 (inactive)

O=C(O)CCc1ccc(NCc2cccc(Oc3ccccc3)c2)cc1
remaining activity [1]: 92.7% (inactive)
outcome [2]: inactive
outcome [3]: inactive
outcome [4]: inactive
outcome [5]: inactive
outcome [6]: inactive
outcome [14]: inactive
outcome [7]: inactive
outcome [8]: inactive
outcome [9]: inactive
SSMD [12]: 3.5
cell count [12]: 6830
plate-normalised HSF1 focus index [12]: 1.21 (inactive)
z-score [13, 21]: -0.374 (inactive)
z-score [13, 22]: 0.82
z-score [11]: 0.215 (inactive) and -0.155 (inactive)

O=c1[nH]c(-c2ccc(C(F)(F)F)cc2)nc2c1CSCC2
remaining activity [1]: 117% (inactive)
outcome [2]: inactive
outcome [4]: inactive
outcome [8]: inactive
outcome [9]: inactive
fold change [10, 17]: 0.924 (inactive) and 0.863 (inactive) and 0.929 (inactive)
fold change [10, 18]: 0.982 and 0.937 and 1.32
cell count [10, 19]: 4310 and 5060 and 7820
cell count [10, 20]: 4660 and 5860 and 8410
SSMD [12]: 1.98
cell count [12]: 7170
plate-normalised HSF1 focus index [12]: 1.12 (inactive)
z-score [13, 21]: -0.501 (inactive)
z-score [13, 22]: 0.33
viability ([16]; at 0.000305 µM, OCI-C5x cells, with rucaparib 10 µM, 100% = cells with rucaparib alone): 100% (inactive)
viability ([16]; at 0.000305 µM, OCI-C5x cells, without rucaparib): 93.7% (active)
viability ([16]; at 0.000305 µM, OCI-P5x cells, with rucaparib 20 µM, 100% = cells with rucaparib alone): 98.7% (active)
viability ([16]; at 0.000305 µM, OCI-P5x cells, without rucaparib): 103% (inactive)
viability ([16]; at 0.00122 µM, OCI-C5x cells, with rucaparib 10 µM, 100% = cells with rucaparib alone): 108% (inactive)
viability ([16]; at 0.00122 µM, OCI-C5x cells, without rucaparib): 99.5% (active)
viability ([16]; at 0.00122 µM, OCI-P5x cells, with rucaparib 20 µM, 100% = cells with rucaparib alone): 107% (inactive)
viability ([16]; at 0.00122 µM, OCI-P5x cells, without rucaparib): 106% (inactive)
viability ([16]; at 0.00488 µM, OCI-C5x cells, with rucaparib 10 µM, 100% = cells with rucaparib alone): 121% (inactive)
viability ([16]; at 0.00488 µM, OCI-C5x cells, without rucaparib): 102% (inactive)
viability ([16]; at 0.00488 µM, OCI-P5x cells, with rucaparib 20 µM, 100% = cells with rucaparib alone): 110% (inactive)
viability ([16]; at 0.00488 µM, OCI-P5x cells, without rucaparib): 99.8% (active)
viability ([16]; at 0.0195 µM, OCI-C5x cells, with rucaparib 10 µM, 100% = cells with rucaparib alone): 109% (inactive)
viability ([16]; at 0.0195 µM, OCI-C5x cells, without rucaparib): 102% (inactive)
viability ([16]; at 0.0195 µM, OCI-P5x cells, with rucaparib 20 µM, 100% = cells with rucaparib alone): 114% (inactive)
viability ([16]; at 0.0195 µM, OCI-P5x cells, without rucaparib): 113% (inactive)
